# RORgamma inh: blocks mouse ROR gamma transcriptional activity. 5.4% of 310,000 active. P51450. AID 2551. Potency, µM (highest dose often 53.6 µM), inactives show top-dose activity change, negative = inhibition, usual class: inhibitors. Drosophila S2 Gal4-RORgamma UAS-luciferase reporter, 20 h; note: potency is the fitted concentration of half-maximal effect; nearly all actives have a fitted effect of over 60% in size
# Target sequence (P51450 whole entry, looked up, the tested form may be a part): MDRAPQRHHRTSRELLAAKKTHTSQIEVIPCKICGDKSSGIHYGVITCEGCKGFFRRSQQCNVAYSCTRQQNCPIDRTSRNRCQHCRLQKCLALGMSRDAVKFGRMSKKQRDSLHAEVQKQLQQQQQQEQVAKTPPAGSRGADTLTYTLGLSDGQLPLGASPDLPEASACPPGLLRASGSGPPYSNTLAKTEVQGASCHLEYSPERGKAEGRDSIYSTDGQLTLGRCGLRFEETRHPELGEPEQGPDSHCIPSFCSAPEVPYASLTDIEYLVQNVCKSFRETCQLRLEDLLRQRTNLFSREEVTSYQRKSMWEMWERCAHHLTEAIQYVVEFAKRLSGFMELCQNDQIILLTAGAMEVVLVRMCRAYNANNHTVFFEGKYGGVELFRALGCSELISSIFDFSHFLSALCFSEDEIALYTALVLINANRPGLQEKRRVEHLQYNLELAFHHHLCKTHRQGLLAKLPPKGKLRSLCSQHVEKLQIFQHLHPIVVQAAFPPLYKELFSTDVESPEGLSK
#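 Read-out: Photinus luciferase luminescence; inhibitors lower reporter signal. Insect Schneider cells with Gal4-ROR gamma fusion under metallothionein promoter, UAS reporter; 700 uM final copper sulfate induction, 20 hr, ambient temperature.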
# TDP1 cell CPT: DT40-hTDP1 cell growth loss with CPT | AID 686979 | chicken DT40 Tdp1-/-;hTDP1 cells + 20 nM CPT, ATP luminescence, 48 h | 12% of 420,000 active | Potency, µM (titrated, usually from 46.2 µM), without a hit: top-dose activity change, negative = growth inhibition, hits mostly inhibitors; note: potency is the fitted concentration of half-maximal effect; nearly all actives have a fitted effect of over 55% in size
#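 Chicken DT40 Tdp1-/- cells stably complemented with human TDP1 were seeded at 400 cells/well in medium containing 20 nM camptothecin, exposed to pin-transferred compounds, and grown at 37 °C for at least 48 hr. Viability was read as ATP luminescence.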
# DT40 TDP1 no CPT: qHTS for Inhibitors of human tyrosyl-DNA phosphodiesterase 1 (TDP1): qHTS in cells in absence of CPT; 15% of 420,000 active; DT40 Tdp1-/- hTDP1 cells, no CPT, ATP luminescence, 48 h; Potency, µM (top dose mostly 46.2 µM), without a hit: at the highest dose activity change, negative = growth inhibition, usual class: inhibitors; note: potency is the fitted concentration of half-maximal effect; nearly all actives have a fitted effect of over 55% in size
#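 Chicken DT40 Tdp1-/- cells stably complemented with human TDP1 were seeded at 400 cells/well with DMSO in place of 20 nM camptothecin. After compound pinning, cells grew at least 48 hr at 37 °C; viability read by CellTiter-Glo luminescence.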
# ELG1 repair inh: inhibitors of ELG1-dependent DNA repair in HEK293T cells; AID 504467; HEK293T ELG1-luciferase reporter, luminescence, 16 h; DNA damage induced by 5-fluorouridine; 2.3% of 330,000 active; Potency, µM (titrated, usually from 46.1 µM), inactives show at the highest dose activity change, negative = inhibition, most hits filed as inhibitors; note: potency is the fitted concentration of half-maximal effect; nearly all actives have a fitted effect of over 55% in size
#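 In this reporter screen, reduction of luminescence relative to DMSO vehicle indicated activity. Compounds and 5-fluorouridine were added together to 2,000 cells per well, incubated for 16 hr at 37 °C, then developed with ONE-Glo.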
# Gal4-VP16 FLuc: Gal4-VP16 reporter inhibition counter-screen. Potency, µM (top dose mostly 53.6 µM), for the others: top-dose activity, negative = inhibition, hits mostly inhibitors. 3.5% of 310,000 active. AID 2546. Drosophila S2 Gal4-VP16 UAS-luciferase, luminescence, 20 h;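 note: Gal4-VP16 expression switched on by copper sulfate through the metallothionein promoter; potency is the fitted concentration of half-maximal effect; nearly all actives have a fitted effect of over 50% in size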
# IL-1B inflam inh: inflammasome signaling inhibition, IL-1 beta readout; THP-1 LPS/ATP IL-1B secretion, AlphaLISA, 16 h; stronger effect = lower value; activity change, % at 57.5 µM; 4.7% of 360,000 active; in the data active = activity change below about -50%; inconclusive = mostly about -30% to -49%
#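 THP-1 cells pretreated 1 hr with compounds (up to 57.5 uM final), then stimulated with LPS (250 ng/mL final) plus ATP (1.25 mM final); secreted IL-1B measured by AlphaLISA after 16 hr, decreased signal indicating inhibition.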
# An asterisk follows results filed as active; ? = inconclusive; . = not tested or not shown; [ ] = another dose, or the depositor's remark. Compounds with a hit are over-represented: about 21% of the library has one in this group of screens. Unless noted, calls come from the whole dose curve; as a rule, active = well fitted curve in the direction sought with a large enough effect; inconclusive = small, poorly fitted or top-dose-only effect, or another doubt; inactive = no such curve, though single readings can be large; an effect the other way counts as inactive or inconclusive. % is set by controls: 0 for no effect and ±100 for the full control effect.
SMILES,RORgamma inh,TDP1 cell CPT,DT40 TDP1 no CPT,ELG1 repair inh,Gal4-VP16 FLuc,IL-1B inflam inh
COc1ccc(C(=O)OCC(=O)c2cc(OC)ccc2OC)c(OC)c1,28%,?,?,-16%,1%,8
CCCCc1c(C)nc2cc(-c3ccco3)[nH]n2c1=O,-10%,-1%,?,?,-5%,-96*
CC1(C(=O)NCc2ccccc2Br)CCN1Cc1ccc(-c2ccccc2)o1 (stereo unspecified),.,?,?,.,.,-21
O=C(c1cc(Cl)cc(Cl)c1)N1CCN(c2cc(C(F)(F)F)nc3ccccc23)CC1,3%,21µM*,12µM*,21µM*,3%,23
COc1ccc(NC(=O)c2cn(-c3ccccc3)nc2-c2cc3ccccc3o2)cc1,32%,16µM*,21µM*,?,-27%,-2
O=C1CN(c2ccccc2)C(=S)N1C(=O)c1ccc(Br)cc1,?,?,-20%,?,?,-3
CCCNC(=O)c1cc(C2CCCN(C(=O)c3cc(F)ccc3C)C2)on1 (stereo unspecified),.,?,-16%,.,.,19
O=c1[nH]c(C2CCN(S(=O)(=O)c3ccc(C(F)(F)F)cc3)CC2)nc2c1nnn2Cc1ccc(F)cc1,?,?,?,-12%,-17%,-57*
CC(=O)CCC(=O)NC1CCCc2c1cnn2-c1ccc(C(C)(C)C)cc1 (stereo unspecified),?,?,?,-13%,?,49
COC(=O)N1CCC2(CC1)CCN(c1ncccn1)CC2,-2%,-2%,-20%,.,13%,.
CCc1ccccc1Nc1nn2c(=O)c3ccc(C(=O)NC4CCC(C)CC4)cc3nc2s1 (stereo unspecified),.,?,16µM*,.,.,.
Cc1ccc(-c2csc(-c3cc4c([nH]c3=O)CC(c3ccccc3)CC4=O)n2)cc1 (stereo unspecified),.,1.5µM*,1.3µM*,.,.,.
CNC(=O)c1ccc(-c2sc3nc(N4CCOCC4)c4c(c3c2N)CC(C)(C)OC4)o1,24%,21µM*,18µM*,?,0%,129
Cc1c(C(=O)Nc2cccnc2Cl)oc2ccccc12,?,-5%,-4%,?,12%,16
O=C(c1ccc(Cl)c(Cl)c1)N1CCC(O)(CN2CCOCC2)CC1,2%,7%,1%,-4%,-8%,23
O=C(CCC(=O)N/N=C/c1cc(Cl)cc(Cl)c1O)NCc1ccccc1,?,?,23µM*,?,?,166
O=C(/C=C/c1c(F)cccc1Cl)c1ccc(F)cc1,?,21µM*,26µM*,?,?,-2
COc1ccc(CCNc2cc(C)nc3c(-c4ccccc4OC)cnn23)cc1OC,-17%,?,18µM*,?,-8%,-4
CNc1ccc(/C=C(\C#N)C(=O)Nc2ccccn2)cc1[N+](=O)[O-],1%,-1%,-15%,16%,-5%,9
Cc1ccc2[nH]c(C(=O)N3CCN(c4cccc(Cl)c4)CC3)cc2c1,-19%,-8%,-20%,-9%,1%,12
Cc1ccc(OCc2ccc([N+](=O)[O-])cc2)c([N+](=O)[O-])n1,10%,4%,-2%,-8%,-2%,3
COc1ccccc1CNC(=O)C1CCN(S(=O)(=O)c2ccc3nc4c(c(C(=O)O)c3c2)CCCC4)CC1,0%,0%,29%,19%,-3%,-5
COc1ccc(C#CC2=CC(=O)CC(C)(C)C2)cc1,.,?,?,.,.,0
COc1cc(-c2ncc3ccccn23)cc(OC)c1OC,4%,-17%,-4%,-13%,-4%,?
CCOc1ccc(Cl)cc1-c1cc(C(=O)NCc2ccccc2OC)[nH]n1,.,?,18µM*,.,.,0
SMILES,RORgamma inh,TDP1 cell CPT,DT40 TDP1 no CPT,ELG1 repair inh,Gal4-VP16 FLuc,IL-1B inflam inh
Cc1c(C(=O)NCc2cccs2)oc2ccccc12,8%,-11%,-4%,?,?,-10
Cc1nn(-c2ccccn2)c2c1-c1nc(N)sc1CC2,.,20µM*,18µM*,.,.,.
CCOC(=O)C(Cc1ccc(NC(=O)/C(=C/c2ccccc2)NC(=O)c2ccccc2)cc1)N1C(=O)c2ccccc2C1=O (stereo unspecified),5%,5.2µM*,5.8µM*,-6%,-3%,26
COCc1cc(N2CCN(c3ccccc3F)CC2)nc(-c2ccccc2)n1,40%,?,12µM*,?,-9%,38
COc1ccc(N2CCN(C(=O)C3CCN(S(=O)(=O)c4cnc[nH]4)CC3)CC2)cc1,.,-22%,-11%,.,.,.
CC1=C([N+](=O)[O-])C(c2ccc3c(c2)OCO3)N(C)C(=O)N1C (stereo unspecified),-29%,8.2µM*,21µM*,-8%,14%,-2
Nc1ccc(-c2nc3ccc(C(=O)O)cc3s2)cc1,0.56µM*,-30%,-26%,?,0.63µM*,4
CC(OC(=O)COc1ccccc1Cc1ccccc1)C(=O)N(C)c1ccccc1 (stereo unspecified),.,-1%,?,7%,.,0
CCCCCCN1C2=NCCN2c2ccccc21,5%,?,?,-27%,-26%,-21
CCN(CC)CCn1c(SCC(=O)Nc2ccc3c(c2)CCC3)nc2ccccc2c1=O,.,?,2.3µM*,?,.,?
CCOC(=O)c1ccc(CSc2nncn2N)o1,0%,-12%,-3%,.,3%,5
O=C(Nc1cc(-c2ccccc2)nn1-c1c(Cl)cccc1Cl)c1ccc(F)cc1,.,21µM*,18µM*,14%,.,-25
O=C(/C=C\c1ccccc1)c1ccccc1O,17%[10 µM],.,.,.,26%[10 µM],.
CCN(CC)S(=O)(=O)c1ccc2oc(C(=O)Nc3ccc(OC)cc3OC)c(C)c2c1,7%,18µM*,12µM*,?,-18%,6
COc1cccc(-c2oc3c(c2C(=O)OCCN2CCCCC2)C(O)CCC3)c1 (stereo unspecified),.,?,?,.,.,9
S=C(NCc1cccnc1)Nc1ccc(Cl)c(Cl)c1,?,-19%,?,1%,?,-58*
COc1ccc2ncc3c(-c4ccccc4)nn(-c4ccc(C)c(C)c4)c3c2c1,.,12µM*,9.2µM*,.,.,.
COc1ccc(Cl)cc1CC=NNC(=O)c1cccc(C)c1O,.,13µM*,13µM*,.,.,22
